Measured values from the supplement of paper PMC10646978.
± gives the standard deviation.

Experiments:
Settings in all cases: modulator concentration 10 µM
[1] = tested on: RAW-Dual (murine macrophage reporter line); test: NF-kB reporter (SEAP) activity fold change vs agonist alone; higher = enhanced NF-kB activity
Summary of the method: (§1)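 Overnight stimulation with a PRR agonist followed pre-incubation for 1 hour at 37 °C with compound at 10 μM final. This was done in RAW-Dual murine macrophage reporter cells seeded at 50 000 per well in 384-well plates. NF-κB (SEAP, QUANTI-Blue absorbance at 620 nm) and IRF (Lucia luciferase, QUANTI-Luc luminescence) were read from the supernatant. Each reporter's fold change relative to the mean agonist-only control on the same plate was averaged over replicate plates.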

[2] = tested on: RAW-Dual (murine macrophage reporter line); test: IRF reporter (Lucia luciferase) activity fold change vs agonist alone; higher = enhanced IRF activity
Summary of the method: as §1

[3] = tested on: RAW-Dual (murine macrophage reporter line); test: viability score (confluency relative to resting cells, overnight) (fraction); higher = more viable, active = viable (0.7 or more)
Summary of the method: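 Two confluency masks, generated with IncuCyte software over all imaged wells, were applied to IncuCyte images of RAW-Dual macrophages. The cells, in 384-well plates, had been exposed overnight to 10 μM final compound. The viability score is confluency as a fraction of resting cells, and a compound met the cutoff only with both masks above 70% of resting cells.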

[4] = agonist: CpG ODN 1826 0.5 ug/mL

| Structure (SMILES) | NF-kB reporter [1, 4] | NF-kB reporter ([1]; agonist: LPS 0.1 ug/mL) | NF-kB reporter ([1]; agonist: MPLA […]) | IRF reporter ([2]; agonist: 3'3'-cGAMP 10 ug/mL) | IRF reporter ([2]; agonist: LPS 0.1 ug/mL) | IRF reporter ([2]; agonist: MPLA […]) | viability score [3] |
| --- | --- | --- | --- | --- | --- | --- | --- |
| CC12C=CC(CO)(O1)C1C(=O)NC(=O)C12 (stereo not drawn) | 1.26 ± 0.1 | 1.07 ± 0.066 | 0.838 ± 0.082 | 0.907 ± 0.047 | 0.469 ± 0.027 | 0.32 ± 0.027 | 0.783 (active) |
| CN(C)c1nc(CNS(C)(=O)=O)nc(N2CCOCC2)n1 | 0.908 ± 0.047 | 0.916 ± 0.091 | 1.02 ± 0.071 | 1.08 ± 0.049 | 1.07 ± 0.18 | 1.14 ± 0.38 | 1.02 (active) |
| Br.O=S(=O)(c1ccc(-c2csc(Nc3ccc(Cl)cc3)n2)cc1)N1CCCC1 | 0.941 ± 0.15 | 1.04 ± 0.13 | 0.869 ± 0.069 | 0.885 ± 0.026 | 1.19 ± 0.17 | 1.48 ± 0.28 | 0.991 (active) |
| Cc1cc(C)n(N=Cc2c[nH]c3ccccc23)c(=O)c1C#N | 1.08 ± 0.18 | 0.963 ± 0.099 | 1.02 ± 0.096 | 1.03 ± 0.032 | 1.4 ± 0.24 | 1.6 ± 0.23 | 1.03 (active) |
| CCN(CCO)CCCOc1ccc2c(Nc3cc(CC(=O)Nc4cccc(F)c4)n[nH]3)ncnc2c1 | 0.703 ± 0.17 | 0.902 ± 0.23 | 0.893 ± 0.098 | 0.982 ± 0.03 | 1.25 ± 0.25 | 1.18 ± 0.12 | 0.951 (active) |
| CC(=O)OC1(C(C)=O)CCC2C3CC(C)C4=CC(=O)CCC4(C)C3CCC21C (stereo not drawn) | 1.65 ± 0.4 | 1.36 ± 0.11 | 1.29 ± 0.089 | 0.937 ± 0.045 | 1.1 ± 0.13 | 1.23 ± 0.14 | 0.984 (active) |
| COCCOC(=O)C1=C(C)NC(C)=C(C(=O)OC/C=C/c2ccccc2)C1c1cccc([N+](=O)[O-])c1 (stereo not drawn) | 0.743 ± 0.078 | 0.787 ± 0.037 | 0.938 ± 0.09 | 1 ± 0.057 | 1.18 ± 0.088 | 1.17 ± 0.1 | 1.01 (active) |
| Cc1ccc2c(c1)C(=O)CC(O)(C(F)F)O2 (stereo not drawn) | 0.922 ± 0.073 | 1 ± 0.067 | 0.954 ± 0.062 | 0.764 ± 0.12 | 0.984 ± 0.089 | 0.959 ± 0.14 | 1 (active) |
| CCCCc1nc2cc(/C=C/C(=O)NO)ccc2n1CCN(CC)CC | 1.6 ± 0.08 | 1.77 ± 0.14 | 2.71 ± 0.12 | 0.0513 ± 0.0098 | 0.266 ± 0.019 | 0.424 ± 0.05 | 0.0718 (inactive) |
| CCOC(=O)C1=C(C)NC(C)=C(C(=O)OC)C1c1ccccc1 (stereo not drawn) | 0.884 ± 0.1 | 0.831 ± 0.057 | 1.63 ± 0.059 | 0.609 ± 0.085 | 0.896 ± 0.037 | 0.79 ± 0.06 | 0.946 (active) |
| COC(CNC(=O)C(C)(C)Oc1ccc(Cl)cc1)c1cccc(F)c1 (stereo not drawn) | 1.27 ± 0.39 | 1.07 ± 0.055 | 1.14 ± 0.081 | 0.96 ± 0.035 | 0.959 ± 0.16 | 1.04 ± 0.18 | 0.973 (active) |
| O=C(CN(c1cc(Cl)cc(Cl)c1)S(=O)(=O)c1ccccc1)N1CCCCCC1 | 1.06 ± 0.13 | 1.13 ± 0.1 | 1.13 ± 0.068 | 0.943 ± 0.14 | 0.991 ± 0.062 | 0.875 ± 0.057 | 0.996 (active) |
| Cc1cccc2sc(OC3CN(C(=O)Nc4ccccc4C(F)(F)F)C3)nc12 | 0.912 ± 0.047 | 1.13 ± 0.089 | 0.872 ± 0.043 | 1.12 ± 0.065 | 1.19 ± 0.19 | 1.15 ± 0.31 | 0.981 (active) |
| O=C(O)CN1C(=O)c2cccc3cccc(c23)C1=O | 1.11 ± 0.083 | 0.935 ± 0.053 | 1.01 ± 0.039 | 0.934 ± 0.053 | 0.911 ± 0.14 | 0.956 ± 0.22 | 0.998 (active) |
| COc1cc2c3cc1Oc1cc(ccc1O)OC1c4c(cc(OC)c(O)c4Oc4ccc(cc4)CC3N(C)CC2)CCN1C (stereo not drawn) | 0.191 ± 0.011 | 1.05 ± 0.064 | 1.03 ± 0.084 | 0.793 ± 0.034 | 1.47 ± 0.23 | 1.34 ± 0.13 | 0.995 (active) |
| CCN[C@H]1CN(CCCOC)S(=O)(=O)c2sc(S(N)(=O)=O)cc21 | 1.01 ± 0.12 | 1.04 ± 0.059 | 0.975 ± 0.05 | 1.03 ± 0.067 | 0.913 ± 0.042 | 1 ± 0.12 | 1 (active) |
| COC(=O)CNC(c1ccccc1)c1cc(Br)ccc1NC(=O)c1ccccc1Cl (stereo not drawn) | 0.675 ± 0.059 | 1.08 ± 0.092 | 0.963 ± 0.091 | 1 ± 0.037 | 1.78 ± 0.17 | 1.59 ± 0.16 | 1.01 (active) |
| CN1CCN(C2=Nc3ccccc3Oc3ccc(Cl)cc32)CC1.O=C(O)CCC(=O)O | 0.411 ± 0.052 | 0.796 ± 0.081 | 1.07 ± 0.1 | 0.548 ± 0.12 | 0.722 ± 0.13 | 0.672 ± 0.15 | 0.92 (active) |
| O=C(Nc1cccnc1)c1ccc(OC2CCOCC2)nc1 | 1.08 ± 0.37 | 0.97 ± 0.06 | 1 ± 0.063 | 0.912 ± 0.046 | 1.05 ± 0.13 | 1.3 ± 0.14 | 0.99 (active) |
| CCN1C(=O)C(=Cc2c[nH]c3ccccc23)SC1=S | 0.67 ± 0.075 | 0.994 ± 0.081 | 0.868 ± 0.033 | 0.813 ± 0.16 | 1.02 ± 0.084 | 1.36 ± 0.18 | 0.804 (active) |
| COc1cc(NC(=O)COc2cc(C)c(Cl)c(C)c2)cc(OC)c1 | 1.02 ± 0.18 | 0.954 ± 0.078 | 0.854 ± 0.098 | 0.93 ± 0.025 | 1.06 ± 0.12 | 1.04 ± 0.12 | 1 (active) |
| O=c1c(-c2ccc(O)cc2)coc2cc(O)cc(O)c12 | 1.54 ± 0.4 | 1.01 ± 0.26 | 1.2 ± 0.079 | 0.625 ± 0.02 | 0.76 ± 0.29 | 0.842 ± 0.1 | 0.945 (active) |
| COc1cc(C=C(C#N)c2nc3ccccc3[nH]2)cc(Cl)c1O | 1.23 ± 0.07 | 1.05 ± 0.09 | 0.992 ± 0.029 | 1.09 ± 0.039 | 1.06 ± 0.061 | 1.07 ± 0.14 | 0.998 (active) |
| COCCn1c(C)cc(C(=O)CSc2ncnc3sc4c(c23)CCC4)c1C | 0.991 ± 0.067 | 1.11 ± 0.12 | 1.02 ± 0.079 | 1.04 ± 0.036 | 1.43 ± 0.12 | 1.16 ± 0.12 | 0.994 (active) |
